Compounds without any hit were thinned out: in the full panel of roughly 83,000, 20% have a hit.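 Single-concentration screen, 48 h exposure, 96-well plates. Endpoint: percent growth. Below 10 = active.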 A number with no mark means an inactive call. Calls of active or inactive are those of the source.
Tested on: MDA-MB-468 breast
Experiment: NCI-60 one-dose screen, 48 h (100 = growth as untreated, 0 = no growth, -100 = all killed)
Settings: 10 µM unless noted

Structure (SMILES)	growth
CCCCCCCCCCCCCCCCCCNC(=O)[C@H]1CSC(c2ccc(OC)c(F)c2)N1 (some centres undefined)	76.9%
Clc1ccc(N/N=C(/c2ccccc2)c2ccccn2)nc1	4.13% (active)
C=C1C(=O)O[C@H]2[C@H]1CC/C(COC(=O)NCCc1ccc(OC)cc1)=C\CC[C@@]1(C)O[C@@H]21	-2.57% (active)
CC(=O)Nc1ncc(S(=O)(=O)c2ccc([N+](=O)[O-])cc2)s1	107%
O=C(Nc1ccc2ccccc2c1)c1cc2ccccc2cc1O	123%
Cc1ccc(-c2nc3ccc(Cl)cc3c(=O)n2N2C(=O)CSC2c2ccccc2Cl)cc1 (centres undefined)	107%
CS(=O)(=O)c1ccc(-c2cnc3ccc(-c4cccc(S(C)(=O)=O)c4)nn23)cc1	6.54% (active)
c1cnc2[nH]cc(-c3csc(-c4cn(CCCN5CCOCC5)c5ccccc45)n3)c2c1	26.2%
O=C(c1ccc(F)c(F)c1Nc1ccc(I)cc1F)N1CC(O)([C@@H]2CCCCN2)C1	25.2%
CN(C)CC(O)c1ccc2cc(Br)c3ccccc3c2c1 (centres undefined)	-0.132% (active)
CC1(C)Cc2c(cn(Cc3ccccc3)c2-c2ccccc2)-c2oncc21	88.5%
CC1=CCC(OC(=O)C(C)(C)CC(O)(C(C)O)C(O)C2(C)C=CC(Cc3ccc(C(C)C)cc3)(C(C)C)CC2)(C(C)C)CC1 (centres undefined)	83.1%
CCn1cc(C(=O)O)c(=O)c2cc(F)c(N3CCN(S(=O)(=O)c4c(C)cc(C)cc4C)CC3)cc21	80.3%
COc1ccc(-c2c(NC(=O)Nc3ccc(Cl)c(C(F)(F)F)c3)cnn2-c2ccc(S(N)(=O)=O)cc2)cc1	26.7%

Reference: PubChem BioAssay (NCI)
